# Source: the supplement of paper PMC3545927
# Some of the results follow. The true hit rate is not given.
# Target: furin, P09958
# Experiment: furin cleavage Z-score vs untreated control; higher = more cleavage, active = 3.5 or more, inactive = 1 or less, 8 variable residues between constant flanks
# How it was run: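 The cleavage Z-score is the log read count relative to furin-free reactions, lowess-adjusted and scaled by median absolute deviation. Counts came from sequencing DNA released from bead-bound 8-mer peptide–cDNA fusions after digestion with purified furin for 7.5, 15 or 30 min.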
# 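Further: purified furin at 1:10 enzyme:substrate in 50 mM HEPES pH 7.5.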
# Sequence of furin, P09958 (P09958 whole entry): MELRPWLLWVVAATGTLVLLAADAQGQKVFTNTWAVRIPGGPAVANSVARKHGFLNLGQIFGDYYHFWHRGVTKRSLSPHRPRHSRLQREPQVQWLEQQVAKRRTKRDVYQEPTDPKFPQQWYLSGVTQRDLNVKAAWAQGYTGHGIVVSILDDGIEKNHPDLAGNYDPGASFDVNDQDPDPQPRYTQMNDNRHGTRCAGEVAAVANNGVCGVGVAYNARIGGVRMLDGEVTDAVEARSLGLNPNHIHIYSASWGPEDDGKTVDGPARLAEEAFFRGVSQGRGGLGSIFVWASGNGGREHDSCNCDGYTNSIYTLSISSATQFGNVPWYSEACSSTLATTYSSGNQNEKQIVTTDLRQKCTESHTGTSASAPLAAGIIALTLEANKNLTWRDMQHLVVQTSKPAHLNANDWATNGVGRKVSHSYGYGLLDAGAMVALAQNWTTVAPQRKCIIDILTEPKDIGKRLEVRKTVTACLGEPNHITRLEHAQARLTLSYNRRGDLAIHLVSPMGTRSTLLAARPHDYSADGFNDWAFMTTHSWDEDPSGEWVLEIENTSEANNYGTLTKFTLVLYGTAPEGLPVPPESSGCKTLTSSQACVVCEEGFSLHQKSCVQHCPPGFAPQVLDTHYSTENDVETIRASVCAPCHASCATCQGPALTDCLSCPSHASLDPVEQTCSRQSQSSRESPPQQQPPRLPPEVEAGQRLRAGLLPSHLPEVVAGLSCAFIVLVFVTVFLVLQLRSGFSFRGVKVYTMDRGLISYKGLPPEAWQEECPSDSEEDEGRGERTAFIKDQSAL
Sequence,furin cleavage Z-score (7.5 min),furin cleavage Z-score (15 min),furin cleavage Z-score (30 min)
CALPGNPAIAAGNASASA [HC1051],0.0659 (inactive),-0.342 (inactive),-0.64 (inactive)
CACGPVYCFTAGNASASA [HC412],0.624 (inactive),0.0869 (inactive),-0.506 (inactive)
CAPPLVETWKAGNASASA [HC1308],2.31,0.789 (inactive),-0.408 (inactive)
CARKRRKRKKAGNASASA [FS-858],0.153 (inactive),0.772 (inactive),1.09
CAHPLRKRRKAGNASASA [FS-131],8.81 (active),9.6 (active),7.46 (active)
CAVKSRKRRKAGNASASA [FS-149],11 (active),11.7 (active),8.76 (active)
CASTPCSAHIAGNASASA [HC2564],-0.152 (inactive),-1.03 (inactive),-0.677 (inactive)
CALWWLQYFLAGNASASA [HC582],-0.496 (inactive),-0.768 (inactive),-1.19 (inactive)
CAEVVDSTWVAGNASASA [HC132],-0.25 (inactive),1.14,-1.05 (inactive)
CATTPDSGSWAGNASASA [HC52],-0.899 (inactive),-0.656 (inactive),-0.757 (inactive)
CASTPCSKHLAGNASASA [HC2534],1,-1.62 (inactive),0.302 (inactive)
CAHTWREKRLAGNASASA [FS-31],1.05,0.418 (inactive),0.0913 (inactive)
CASTPCSARLAGNASASA [HC2553],0.576 (inactive),0.581 (inactive),-0.498 (inactive)
CAVLEESKRLAGNASASA [FS-1429],-0.217 (inactive),-1.55 (inactive),-0.503 (inactive)
CATTYRSKRLAGNASASA [FS-886],8.78 (active),10.5 (active),9.12 (active)
CASTPRSKRLAGNASASA [FS-1091],3.77 (active),6.77 (active),5.46 (active)
CAEVQTSTWVAGNASASA [HC2202],0.816 (inactive),1.29,1.14
CARRPRPRREAGNASASA [FS-1480],8.98 (active),9.92 (active),8.21 (active)
CADPLRPRREAGNASASA [FS-122],5.53 (active),5.14 (active),4.87 (active)
CARRRRPERGAGNASASA [FS-495],1.03,0.676 (inactive),1.87
CARRRRPERVAGNASASA [FS-3064],0.335 (inactive),0.809 (inactive),1.19
CADPLVAEEDAGNASASA [HC1289],-0.0204 (inactive),-0.956 (inactive),-0.261 (inactive)
CARRRRPRREAGNASASA [FS-1404],7.83 (active),8.28 (active),6.14 (active)
CARRPRFKDIAGNASASA [FS-3058],0.143 (inactive),-0.201 (inactive),0.618 (inactive)
CALVAFKIMSAGNASASA [HC1092],-0.725 (inactive),-0.454 (inactive),-0.368 (inactive)
CAAPSRRSRSAGNASASA [FS-216],9.21 (active),8.84 (active),7.91 (active)
CASSREKRRSAGNASASA [FS-1285],0.453 (inactive),0.575 (inactive),2.39
CASSSRRRRSAGNASASA [FS-1286],9.8 (active),8.59 (active),7.58 (active)
CASSSRRSRSAGNASASA [FS-1615],7.43 (active),8.67 (active),6.73 (active)
CAKHSRRRRSAGNASASA [FS-174],10.9 (active),10.7 (active),6.68 (active)
